Compound activity from PubChem BioAssay.
Hits are enriched below; roughly 19% of the tested compounds scored in any of these assays.
TDP1 inh: TDP1 (human) enzyme inhibition | recombinant TDP1, AlphaScreen DNA substrate cleavage | Q9NUW8 | Potency, µM (titrated, usually from 130 µM), without a hit: at the highest dose activity change, negative = inhibition, actives largely listed as inhibitors | 0.28% of 350,000 active; also: potency is read from the fitted curve at half-maximal effect; nearly all actives have a fitted effect of over 40% in size
Target sequence (Q9NUW8 whole entry, looked up): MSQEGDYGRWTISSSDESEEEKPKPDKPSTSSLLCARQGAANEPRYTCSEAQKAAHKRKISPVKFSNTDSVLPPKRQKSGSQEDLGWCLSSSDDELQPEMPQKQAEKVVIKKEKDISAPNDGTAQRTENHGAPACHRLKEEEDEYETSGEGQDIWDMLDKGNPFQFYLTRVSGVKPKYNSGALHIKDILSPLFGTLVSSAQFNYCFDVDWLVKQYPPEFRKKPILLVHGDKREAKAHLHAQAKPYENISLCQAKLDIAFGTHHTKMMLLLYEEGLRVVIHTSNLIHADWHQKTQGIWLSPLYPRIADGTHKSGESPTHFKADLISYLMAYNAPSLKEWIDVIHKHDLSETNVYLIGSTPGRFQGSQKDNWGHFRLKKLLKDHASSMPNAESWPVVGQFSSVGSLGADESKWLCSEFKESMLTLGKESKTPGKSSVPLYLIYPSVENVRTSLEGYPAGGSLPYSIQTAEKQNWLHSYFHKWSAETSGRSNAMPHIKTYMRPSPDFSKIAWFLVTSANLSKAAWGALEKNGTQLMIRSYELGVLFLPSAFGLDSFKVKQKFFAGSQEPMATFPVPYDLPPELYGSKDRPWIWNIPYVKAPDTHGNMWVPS
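Recombinant human Tdp1 (E. coli-expressed, 1 nM final) preincubated with compounds 15 min at room temperature, then 5'-biotin/3'-phosphotyrosine-FITC DNA substrate (15 nM final) added for 5 min. AlphaScreen beads (10 ug/ml final) added 10 min; cleavage lowers signal.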
IL-1B inflam inh: inhibitors of inflammasome signaling (IL-1 beta secretion); activity change, % at 57.5 µM; 4.7% of 360,000 active; THP-1 LPS/ATP IL-1B secretion, AlphaLISA, 16 h; hits give low values; in the data active = activity change below about -50%; inconclusive = mostly about -30% to -49%
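Secreted IL-1B measured by AlphaLISA bead assay after 16 h compound exposure of THP-1 cells; compounds (final up to 57.5 uM) added 1 h before LPS (250 ng/mL) and ATP (1.25 mM) stimulation; lower signal means less secretion.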
TDP1 cell noCPT: qHTS for Inhibitors of human tyrosyl-DNA phosphodiesterase 1 (TDP1): qHTS in cells in absence of CPT. Potency, µM (series often up to 46.2 µM), for the others: at the highest dose activity change, negative = growth inhibition, most hits filed as inhibitors. DT40 Tdp1-/- hTDP1 cells, no CPT, ATP luminescence, 48 h. AID 686978, 2013. 15% of 420,000 active; also: potency is read from the fitted curve at half-maximal effect; nearly all actives have a fitted effect of over 55% in size
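No-CPT arm: Tdp1-/-;hTDP1 DT40 cells (400/well) plus compounds, incubated ≥48 hr at 37 °C. Readout CellTiter-Glo luminescence.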
ELG1 repair inh: blocks ELG1-dependent DNA repair in HEK293T cells. HEK293T ELG1-luciferase reporter, luminescence, 16 h; DNA damage induced by 5-fluorouridine. Potency, µM (doses to about 46.1 µM), for inactives: top-dose activity change, negative = inhibition, most hits filed as inhibitors. 2.3% of 330,000 active. AID 504467; also: potency is read from the fitted curve at half-maximal effect; nearly all actives have a fitted effect of over 55% in size
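Cells (2,000 per well) received 5-fluorouridine plus test compound or DMSO and were incubated 16 hr at 37 °C, 5% CO2. Luciferase activity was read by luminescence 30 min after ONE-Glo addition; signal suppression marked inhibition of damage-induced ELG1 function.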
TDP1 cell CPT: growth inhibition of DT40 Tdp1-/-;hTDP1 cells with camptothecin (screen for TDP1 inhibitors). chicken DT40 Tdp1-/-;hTDP1 cells + 20 nM CPT, ATP luminescence, 48 h. Potency, µM (highest dose often 46.2 µM), without a hit: at the highest dose activity change, negative = growth inhibition, hits mostly inhibitors. 12% of 420,000 active. AID 686979; also: potency is read from the fitted curve at half-maximal effect; nearly all actives have a fitted effect of over 55% in size
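Cell growth measured by CellTiter-Glo luminescence after a minimum 48 h, 37 C compound exposure with 20 nM CPT in Tdp1-knockout DT40 cells stably expressing hTDP1, seeded 400/well; qHTS titration format.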
Giardia kill: kills Giardia lamblia; Giardia lamblia trophozoite viability; activity change, % at 7.66 µM, hits read low; 0.15% of 340,000 active; AID 540267; in the data active = activity change below about -80%; inconclusive = between about -30% and that limit;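 also: parasites exposed to compound for two days anaerobically before the ATP read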
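ATP-content bioluminescence gauges trophozoite survival. Cells (100/well) receive compound and incubate anaerobically for 48 hrs at 37 deg C; detection reagent follows for 15-30 min at room temperature.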
Numbers without * were called inactive; ? = inconclusive; / = not tested or not shown; [ ] = another dose, or the depositor's remark. Unless noted, calls follow the shape of the dose curve; as a rule, active = well fitted curve in the direction sought with a large enough effect; inconclusive = small, poorly fitted or top-dose-only effect, or another doubt; inactive = no such curve, though single readings can be large; an effect the other way counts as inactive or inconclusive. % is scaled to controls: 0 for no effect and ±100 for the full control effect.

SMILES	TDP1 inh	IL-1B inflam inh	TDP1 cell noCPT	ELG1 repair inh	TDP1 cell CPT	Giardia kill
CSc1ccc(S(=O)(=O)N2CCC(C(=O)Nc3ccccc3C(F)(F)F)CC2)cc1	12.2%	-4.1	-16.9%	-5.0%	11.0%	-0.8
COc1ccc([C@H]2[C@H]3C=CC[C@@H](C)[C@@H]3C(=O)N2Cc2ccccc2)cc1Cl	-1.2%	46.3	16.4µM*	1.1%	?	-5.7
COc1cccc(-n2nnc(S(=O)(=O)c3ccc(C)cc3)c2N)c1	2.3%	0.0	23.1µM*	?	?	17.0
O=C1CS(=O)(=O)C2(C(=O)N(Cc3ccccc3)c3ccccc32)N1c1ccc(F)c(Cl)c1 (centres undefined)	4.2%	/	?	/	-29.2%	/
CCc1ccc(NC(=O)c2cc3c(C)nc4ccccc4c3o2)cc1	2.3%	-139.1*	16.4µM*	?	18.4µM*	-6.8
COc1ccc(CCC(C)N2CCC(CO)(Cc3ccccc3)CC2)cc1 (centres undefined)	5.3%	-56.5*	?	13.0%	?	28.2
COc1ccc(CN(C)CC2CCCN(CCc3ccc(F)cc3)C2)cc1OC (centres undefined)	3.9%	?	23.1µM*	-18.0%	16.4µM*	-13.1
CCCCN1CN(S(=O)(=O)c2cccs2)c2nc3ccccc3nc21	8.2%	/	/	?	/	/
CCCCCc1c(-c2cccc(F)c2)ncn1CCc1ccccc1OC	/	0.0	18.4µM*	/	23.1µM*	/
CCOC(=O)c1c(C)[nH]c(C(=O)OC(C)C(=O)Nc2ccccc2OC)c1C (centres undefined)	4.8%[56.1 µM]	-1.8	?	?	16.4µM*	0.2
Cc1ccc2c(c1)C1CN(C)CCC1N2Sc1ccccc1[N+](=O)[O-] (centres undefined)	12.5%	-88.8*	16.4µM*	-8.6%	?	6.4
CCCNC(=O)c1oc2ccc3c(c2c1C)C(O)CC(C)(C)O3 (centres undefined)	/	-10.6	6.0%	?	-17.1%	-5.2
CC(C)N(Cc1nc(-c2ccc(Cl)cc2)no1)C(=O)CCCN1C(=O)c2ccccc2C1=O	1.2%	0.5	-25.7%	23.1µM*	?	-20.3
O=C(CCc1nc2cccnc2n1Cc1ccccc1)NCCc1ccc(Cl)cc1	2.8%	-4.3	20.6µM*	-8.6%	?	9.6
Cc1cc(N2CCCCC2)nc2ccc(NC(=O)/C=C/c3ccc(OCCC(C)C)cc3)cc12	5.9%	/	18.4µM*	/	-109.9%	/
CCOc1ccc(N2CC(NC(=O)c3ccc(S(=O)(=O)N4CCCC4)cc3)CC2=O)cc1 (centres undefined)	2.6%	/	-23.2%	/	5.8%	/
Cc1nc2ncccn2c1-c1csc(Nc2ccc(S(N)(=O)=O)cc2)n1	/	-1.7	5.2%	?	37.3%	5.0
CCCOc1ccc(C(=O)NC(=S)NNC(=O)c2c(-c3ccccc3)noc2C)cc1	12.3%	73.8	?	7.3µM*	23.1µM*	?
CC(=O)c1ccc(N2CCN(c3ccc(C(N)=O)cc3[N+](=O)[O-])CC2)cc1	3.6%	4.7	?	?	?	0.7
CCCCCOc1c(Cl)cc(C(=O)N(Cc2ccc(C)o2)C2CCS(=O)(=O)C2)cc1Cl (centres undefined)	4.9%	/	16.4µM*	/	18.4µM*	/
Cn1c(SCC(=O)NCc2ccco2)nnc1-c1c[nH]c2ccccc12	2.6%	10.4	-22.6%	-8.1%	20.6µM*	-11.2
CN(C[C@H](Cc1ccccc1)N(C[C@@H](CC1CCCCC1)N(CCc1ccccc1)N=O)N=O)N=O	3.8%	27.8	?	19.4%	?	1.6
O=C[C@@H]1CCCN1C(=O)[C@@H]1CCCN1C(=O)OCc1ccccc1	3.7%	/	/	/	/	/
COc1cccc(N2CCN(C(=O)CN3CCSc4ccccc43)CC2)c1	6.5%	/	/	/	/	/
OC1c2c(F)cccc2N=C2CCCCCN21 (centres undefined)	/	0.3	?	/	?	/
SMILES	TDP1 inh	IL-1B inflam inh	TDP1 cell noCPT	ELG1 repair inh	TDP1 cell CPT	Giardia kill
Cc1ccc(C2=NOC(=O)/C2=C\c2ccc(C)o2)cc1	9.6%	-2.5	23.1µM*	?	13µM*	-4.7
O=C(C[C@@H]1C/C=C\C[C@@H](NC(=O)OCC2c3ccccc3-c3ccccc32)C(=O)OC[C@@H](Cc2ccccc2)NC1=O)NCCO	-0.4%	34.0	9.2µM*	-5.0%	7.31µM*	32.5
CCC1CN(C(=O)Nc2cc(C)ccc2OC)c2cc(Cl)ccc2O1 (centres undefined)	0.0%	/	-52.8%	/	?	/
CNc1ccc(/C=C2\COc3ccccc3C2=O)cc1[N+](=O)[O-]	1.9%	2.0	11.6µM*	0.0%	?	3.8
O=C(/C=C/c1nc2ccccc2s1)N1CCCCCC1	2.5%	-20.9	?	?	-1.4%	3.8
CN1CCN(Cc2c(O)ccc3occ(C(=O)c4ccccc4)c23)CC1	5.3%	-1.1	-18.5%	-2.7%	?	4.9
O=c1c(-c2cccc(F)c2)nc2cncnc2n1C1CC1	/	/	-11.5%	/	3.1%	/
Cn1c(=O)c2c(O)c(C=Nc3ccc(F)cc3)c(=O)n(C)c2n(C)c1=O	0.0%	11.3	-14.9%	1.4%	-25.7%	6.4
COc1ccc(CCNC(=O)CCc2c(C)c3ccc(O)c(C)c3oc2=O)cc1	3.7%	/	?	/	?	/
CCOc1ccccc1Nc1nnc(-c2cc3cc(OC)ccc3oc2=O)s1	3.4%	/	7.31µM*	/	8.2µM*	/
CN(C)S(=O)(=O)c1ccc(NC(=S)NC(=O)C2CCC2)cc1	1.3%	2.5	-4.4%	-7.3%	2.2%	-0.7
COc1cccc(OCC(O)CN(CCO)Cc2ccccc2)c1 (centres undefined)	-0.9%	21.6	-21.2%	-4.5%	-20.4%	-3.5
COc1ccc(NC(C)C(=O)Nc2ccc(C(C)(C)C)cc2)cc1Cl (centres undefined)	7.8%	-53.7*	?	15.7%	29.1µM*	1.4
COc1ccccc1CN1CCC(CNC(=O)c2cnn(-c3ccc(Cl)cc3)c2C2CCN(C(=O)OC(C)(C)C)CC2)CC1	6.3%	/	5.17µM*	/	3.66µM*	/
COc1ccc(OC)c(NC(=O)N2CC(C)Oc3ccc(C)cc32)c1 (centres undefined)	-1.3%	/	20.6µM*	/	?	/
